Laboratory results taken from PubChem BioAssay (NCI).
Values joined by “and” are separate entries in the source; they are usually repeats but may differ in a detail not shown here. Equal values may be shown once. About 83,000 compounds went through this panel and 20% of them were active in at least one assay; those are over-represented in the sample as a whole.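 Results are percent growth after 48 hours of single-concentration exposure. 100 means growth as in untreated cells, lower positive values show inhibition; negative values down to -100 show cell death.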 Unmarked numbers belong to inactive results. Active and inactive are the calls of the source. Rule for the calls: active = growth percent below 10; inactive = the rest.

Legend:
Experiment in all cases: NCI-60 one-dose screen, 48 h (100 = growth as untreated, 0 = no growth, -100 = all killed)
Conditions in all cases: 10 µM unless noted
NCI/ADR-RES ovarian = system: NCI/ADR-RES ovarian
T-47D breast = system: T-47D breast
BT-549 breast = system: BT-549 breast
MDA-MB-435 melanoma = system: MDA-MB-435 melanoma
SW-620 colon = system: SW-620 colon
MCF7 breast = system: MCF7 breast
HCT-116 colon = system: HCT-116 colon
HCC-2998 colon = system: HCC-2998 colon
KM12 colon = system: KM12 colon

Cc1cc[n+](CCc2ccccc2)cc1
growth (NCI/ADR-RES ovarian): 91.2% and 111% | growth (T-47D breast): 95.4% and 101% | growth (BT-549 breast): 104% and 107% | growth (MDA-MB-435 melanoma): 102% and 104% | growth (SW-620 colon): 101% and 117% | growth (MCF7 breast): 101% and 104% | growth (HCT-116 colon): 91.2% and 103% | growth (HCC-2998 colon): 85.8% and 102% | growth (KM12 colon): 105% and 107%

COc1ccc2c(c1)c(-c1nc(-c3c[nH]c4ncccc34)cs1)cn2CCCCN1CCOCC1
growth (NCI/ADR-RES ovarian): 63.3% | growth (T-47D breast): 48% | growth (BT-549 breast): 84.2% | growth (MDA-MB-435 melanoma): -59% (active) | growth (SW-620 colon): -63% (active) | growth (MCF7 breast): 18.1% | growth (HCT-116 colon): 32.5% | growth (HCC-2998 colon): 26.7% | growth (KM12 colon): 16.4%

O=C(CBr)OCCOC(=O)CBr
growth (NCI/ADR-RES ovarian): 99.9% | growth (T-47D breast): 79.5% | growth (BT-549 breast): 65.4% | growth (MDA-MB-435 melanoma): 91.6% | growth (SW-620 colon): 58.1% | growth (MCF7 breast): 68.5% | growth (HCT-116 colon): 69.2% | growth (HCC-2998 colon): 110% | growth (KM12 colon): 99.5%

CCOC(=O)c1ccccc1C(=O)OCC
growth (NCI/ADR-RES ovarian): 102% | growth (T-47D breast): 100% | growth (BT-549 breast): 95.6% | growth (MDA-MB-435 melanoma): 91.5% | growth (SW-620 colon): 102% | growth (MCF7 breast): 97.8% | growth (HCT-116 colon): 100% | growth (HCC-2998 colon): 110% | growth (KM12 colon): 104%

CC[C@H](C)[C@H](NC(=O)[C@H]1CCCCN1C)C(=O)N(C)[C@H](CCc1nc(C(=O)N[C@@H](Cc2ccccc2)C[C@H](C)C(=O)O)cs1)C(C)C
growth (NCI/ADR-RES ovarian): 73.3% | growth (T-47D breast): 52.6% | growth (BT-549 breast): -3.33% (active) | growth (MDA-MB-435 melanoma): -38.1% (active) | growth (SW-620 colon): 27.6% | growth (MCF7 breast): 14.2% | growth (HCT-116 colon): 2.59% (active) | growth (HCC-2998 colon): 21.5% | growth (KM12 colon): 9.24% (active)

O=C(CCCN1CCC2(CC1)C(=O)NCN2c1ccccc1)c1ccc(F)cc1
growth (NCI/ADR-RES ovarian): 101% and 65.8% | growth (T-47D breast): 45.5% and 23.4% | growth (BT-549 breast): 98.2% and 87.2% | growth (MDA-MB-435 melanoma): 99.7% and 93.6% | growth (SW-620 colon): 84.4% and 68% | growth (MCF7 breast): 49.6% and 12% | growth (HCT-116 colon): 73.9% and 19.7% | growth (HCC-2998 colon): 104% and 42.3% | growth (KM12 colon): 102% and 86.3%

Nc1nc(=S)nc(N)[nH]1
growth (NCI/ADR-RES ovarian): 95.6% | growth (T-47D breast): 94.5% | growth (BT-549 breast): 77.8% | growth (MDA-MB-435 melanoma): 105% | growth (SW-620 colon): 101% | growth (MCF7 breast): 96.5% | growth (HCT-116 colon): 89.1% | growth (HCC-2998 colon): 92.1% | growth (KM12 colon): 112%

O=C(O)C(O)c1ccc(Cl)cc1 (stereo not drawn)
growth (NCI/ADR-RES ovarian): 106% and 107% | growth (T-47D breast): 93.1% and 138% | growth (BT-549 breast): 101% and 103% | growth (MDA-MB-435 melanoma): 105% and 115% | growth (SW-620 colon): 107% and 103% | growth (MCF7 breast): 97.1% and 106% | growth (HCT-116 colon): 93.7% and 95.1% | growth (HCC-2998 colon): 98.3% and 108% | growth (KM12 colon): 108% and 100%

C/C(=N/OC(=O)N(C)C)c1ccc(Cl)c(Cl)c1
growth (NCI/ADR-RES ovarian): 106% | growth (T-47D breast): 95.6% | growth (BT-549 breast): 125% | growth (MDA-MB-435 melanoma): 106% | growth (SW-620 colon): 115% | growth (MCF7 breast): 97.3% | growth (HCT-116 colon): 107% | growth (HCC-2998 colon): 109% | growth (KM12 colon): 109%

O=[N+]([O-])c1cc(Cl)c(Cl)cc1Cl
growth (NCI/ADR-RES ovarian): 102% and 104% | growth (T-47D breast): 107% and 108% | growth (BT-549 breast): 121% and 119% | growth (MDA-MB-435 melanoma): 101% and 107% | growth (SW-620 colon): 100% and 105% | growth (MCF7 breast): 99% and 113% | growth (HCT-116 colon): 107% and 106% | growth (HCC-2998 colon): 94.2% and 118% | growth (KM12 colon): 109% and 113%

COc1ccc(N)cc1OC
growth (NCI/ADR-RES ovarian): 107% | growth (T-47D breast): 100% | growth (BT-549 breast): 99.8% | growth (MDA-MB-435 melanoma): 103% | growth (SW-620 colon): 109% | growth (MCF7 breast): 102% | growth (HCT-116 colon): 103% | growth (HCC-2998 colon): 111% | growth (KM12 colon): 100%

COC(=O)[C@@H](C)C[C@H](Cc1ccccc1)NC(=O)c1cccc([C@@H](C[C@H](C(C)C)N(C)C(=O)[C@@H](NC(=O)[C@H]2CCCCN2C)C2CC2)OC(C)=O)n1
growth (NCI/ADR-RES ovarian): 16.4% | growth (T-47D breast): 63.1% | growth (BT-549 breast): -17.1% (active) | growth (MDA-MB-435 melanoma): -25.4% (active) | growth (SW-620 colon): 23% | growth (MCF7 breast): 14% | growth (HCT-116 colon): 1.92% (active) | growth (HCC-2998 colon): 13% | growth (KM12 colon): -1.96% (active)
